We go through eight compounds from PubChem BioAssay (Tox21).

SMILES strings stand for the structures. A number with no mark means an inactive call. Results filed as inconclusive are left out. The source made the active and inactive calls. Unless noted, calls come from the whole dose curve; as a rule, active = well fitted curve in the direction sought with a large enough effect in the repeat runs; inconclusive = weak or mixed curves; inactive = no such curve, though single readings can be large; an effect the other way counts as inactive or inconclusive.

Assay [1] has as its target Thyrotropin receptor (Homo sapiens) (UniProt P16473). The assay is described as follows: qHTS assay to identify small molecule agonists of the thyroid stimulating hormone receptor (TSHR) signaling pathway (AID 1224843; calls by dose curve; note: nearly all actives have a fitted effect of over 45% in size). An outline of the steps: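 Steps: seed 800 TSHR-HEK293 cells per well; add test compound and hold 30 min at ambient temperature; dispense cAMP-d2 then anti-cAMP cryptate; incubate 1 h at ambient; measure fluorescence intensity.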

Assay [2] is described as follows: qHTS assay to identify small molecule agonists of H2AX (AID 1224845; active = well fitted activation curve with a large enough effect in the signal ratio in the repeat runs, not every such curve was filed as active; the % refers to the signal ratio). An outline of the steps: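 Wild-type CHO-K1 cells, plated overnight, exposed 3hr at 37C to 15 concentrations (0.76% DMSO final). Lysed, then HTRF anti-pH2AX (S139) cryptate and anti-H2AX-d2 antibodies, 24 hr room temperature; 665/620 nm emission read.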
The nature of assay [3]: qHTS assay to identify small molecule agonists of the hypoxia (HIF-1) signaling pathway (AID 1224846; active = well fitted activation curve with a large enough effect in the signal ratio in the repeat runs, not every such curve was filed as active; the % refers to the signal ratio). An outline of the steps: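 Measured by blue/green FRET after loading CCF4-AM: beta-lactamase expressed from a hypoxia response element in ME-180 cells. Test agents were delivered in DMSO and left 17 hrs; cells had been plated 5 hrs earlier in low-serum (0.5% dialyzed FBS) medium.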

Assay [4] in a line: qHTS assay to identify small molecule agonists of H2AX - cell viability counter screen (AID 1224847; calls by dose curve; note: top concentration of the series differs between compounds; nearly all actives have a fitted effect of over 30% in size). An outline of the steps: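 Cytotoxicity counter screen in wild-type CHO-K1 cells: a 3 hr compound treatment at 37C across 15 concentrations, followed by CellTiter-Glo luminescence to gauge viable cells.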
The nature of assay [5]: qHTS RealTime-Glo MT Cell Viability Assay in HepG2 cells - 24 hour (AID 1224867). Note: nearly all actives have a fitted effect of over 50% in size. An outline of the steps:
(§1)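 HepG2 cells were seeded at 600 cells/well together with NanoLuc luciferase and a cell-permeant prosubstrate, preincubated 5 h at 37 C/5% CO2, then pin-dosed with compounds in DMSO. Nonlytic luminescence from viable cells was read at each time point.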

Assay [6] is described as follows: A CellTox Green Cytotoxicity Assay to monitor cytotoxicity in HEK293 cells - 0 hour (AID 1224869). Note: nearly all actives have a fitted effect of over 50% in size. An outline of the steps:
(§2)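 Each value comes from one timepoint of a single continuous run in which HEK293 cells with CellTox Green were exposed to compound for up to 40 h at 37 C, dye fluorescence rising with cell death.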

Assay [7] is described as follows: qHTS RealTime-Glo MT Cell Viability Assay in HepG2 cells - 40 hour (AID 1224870). Note: nearly all actives have a fitted effect of over 50% in size. An outline of the steps:
(§3)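 HepG2 cells (600/well) mixed with RealTime-Glo MT reagent, settled 5 h at 37 C/5% CO2 before compound addition. Nonlytic NanoLuc luminescence from viable-cell prosubstrate reduction read repeatedly during 40 h treatment at 37 C.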

Assay [8] can be described thus: A CellTox Green Cytotoxicity Assay to monitor cytotoxicity in HEK293 cells - 40 hour (AID 1224871). Note: nearly all actives have a fitted effect of over 45% in size. An outline of the steps: as §2
The nature of assay [9]: qHTS RealTime-Glo MT Cell Viability Assay in HepG2 cells - 8 hour (AID 1224873). Note: nearly all actives have a fitted effect of over 55% in size. An outline of the steps:
as §3

Assay [10] in a line: A CellTox Green Cytotoxicity Assay to monitor cytotoxicity in HEK293 cells - 24 hour (AID 1224875). Note: nearly all actives have a fitted effect of over 45% in size. An outline of the steps:
as §2

Assay [11] is described as follows: A CellTox Green Cytotoxicity Assay to monitor cytotoxicity in HepG2 cells - 16 hour (AID 1224876). Note: nearly all actives have a fitted effect of over 45% in size. An outline of the steps:
(§4)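 Continuous culture of HepG2 cells with a membrane-impermeant DNA dye; rising fluorescence marks dead cells. Compound exposure lasted up to 40 h at 37 C, with reads every 8 h from 0 h.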

A short description of assay [12]: qHTS RealTime-Glo MT Cell Viability Assay in HepG2 cells - 32 hour (AID 1224877). Note: nearly all actives have a fitted effect of over 55% in size. An outline of the steps:
as §1

The nature of assay [13]: A CellTox Green Cytotoxicity Assay to monitor cytotoxicity in HepG2 cells - 24 hour (AID 1224878). Note: nearly all actives have a fitted effect of over 45% in size. An outline of the steps:
as §4

The nature of assay [14]: A CellTox Green Cytotoxicity Assay to monitor cytotoxicity in HepG2 cells - 40 hour (AID 1224879). Note: nearly all actives have a fitted effect of over 40% in size. Note: potency is the fitted concentration of half-maximal effect. An outline of the steps:
as §4

Assay [15] in a line: qHTS RealTime-Glo MT Cell Viability Assay in HEK293 cells - 32 hour (AID 1224868). Note: top concentration of the series differs between compounds; nearly all actives have a fitted effect of over 50% in size. An outline of the steps:
(§5)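 HEK293 cells were seeded at 600 cells/well together with NanoLuc luciferase and cell-permeant prosubstrate, preincubated 5 h at 37 C/5% CO2, then given compound in DMSO by pintool. Luminescence from viable-cell prosubstrate reduction was read repeatedly over 40 h.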

The nature of assay [16]: qHTS RealTime-Glo MT Cell Viability Assay in HEK293 cells - 16 hour (AID 1224872). An outline of the steps: as §5
Assay [17] can be described thus: qHTS RealTime-Glo MT Cell Viability Assay in HEK293 cells - 40 hour (AID 1224874). Note: nearly all actives have a fitted effect of over 50% in size. As to conditions: RealTime-Glo luminescence; max response: hits give low values. An outline of the steps: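 qHTS format; HEK293 cells with NanoLuc/prosubstrate reagent, 37 C/5% CO2 for 5 h pre-dosing; compounds 23 nL in DMSO; luminescence at each time point reflects viable cells.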

Assay [18] in a line: qHTS assay to identify small molecule agonists of the hypoxia (HIF-1) signaling pathway - cell viability counter screen (AID 1224844; calls by dose curve; note: nearly all actives have a fitted effect of over 50% in size). An outline of the steps:
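Luminescent ATP content (CellTiter-Glo, 30 min, room temperature) served as the viability measure in HRE-bla ME-180 cells exposed to compounds for 17 hrs in low-serum medium (0.5% dialyzed FBS).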

The nature of assay [19]: qHTS assay to identify small molecule antagonists of the estrogen related receptor (ERR) signaling pathway from Tox21 library (AID 1224848). Note: nearly all actives have a fitted effect of over 50% in size. Note: potency is the fitted concentration of half-maximal effect. An outline of the steps: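 Luminescent reporter read-out (ONE-Glo) from NTP's ERR cell line after 18 h treatment at 37 C with DMSO-dissolved Tox21 compounds; cells pre-plated 6 h beforehand at 2,000 per well.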
Assay [20] in a line: qHTS assay to identify small molecule agonists of the estrogen related receptor (ERR) signaling pathway from Tox21 library (AID 1224849; calls by dose curve; note: nearly all actives have a fitted effect of over 15% in size). As to conditions: ERR reporter cell line, ONE-Glo luciferase, 18 h; at 92.4 µM (top of the series) unless noted. An outline of the steps: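 We plated ERR reporter cells, waited 6 h, added compounds in DMSO by pin tool and incubated them 18 h at 37 C. ONE-Glo was then added and luminescence read after 30 min.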
% is set by controls: 0 for no effect and ±100 for the full control effect.

Sequence of Thyrotropin receptor (Homo sapiens) (P16473 whole entry, looked up): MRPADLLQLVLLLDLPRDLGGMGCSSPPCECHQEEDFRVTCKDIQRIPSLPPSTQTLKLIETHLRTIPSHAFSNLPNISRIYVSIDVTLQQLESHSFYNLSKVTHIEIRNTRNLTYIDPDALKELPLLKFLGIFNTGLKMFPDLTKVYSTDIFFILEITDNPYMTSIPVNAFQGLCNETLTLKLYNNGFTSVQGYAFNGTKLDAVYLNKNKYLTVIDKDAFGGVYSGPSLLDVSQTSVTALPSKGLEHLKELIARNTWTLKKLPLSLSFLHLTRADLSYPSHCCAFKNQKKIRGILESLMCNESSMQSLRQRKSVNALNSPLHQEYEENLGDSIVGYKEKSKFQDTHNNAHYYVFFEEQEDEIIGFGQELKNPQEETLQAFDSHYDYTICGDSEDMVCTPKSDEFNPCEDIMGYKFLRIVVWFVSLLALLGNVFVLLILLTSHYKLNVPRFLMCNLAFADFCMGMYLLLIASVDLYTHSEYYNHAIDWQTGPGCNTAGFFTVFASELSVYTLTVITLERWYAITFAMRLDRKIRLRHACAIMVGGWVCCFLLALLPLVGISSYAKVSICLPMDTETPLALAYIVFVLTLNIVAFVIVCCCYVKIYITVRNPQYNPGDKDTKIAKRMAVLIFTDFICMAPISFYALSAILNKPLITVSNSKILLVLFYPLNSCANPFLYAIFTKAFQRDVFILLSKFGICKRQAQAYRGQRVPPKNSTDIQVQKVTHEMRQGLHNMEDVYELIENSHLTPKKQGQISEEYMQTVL

Consider `COC(=O)Nc1nc2ccc(C(=O)C3CC3)cc2[nH]1`, for which the Potency entry in assay [1], in assay [2], in assay [4], in assay [5], in assay [6] and in [7] was “inactive” in each case. The Potency entry in [8], in [9], in assay [10], in assay [11], in assay [12] and in assay [13] was “inactive” throughout. For the same compound, the result in [3] was inactive. In addition, in assay [14], the Potency is 0.848 µM (active).

Consider `CC(C)OC(=O)c1ccccc1C(=O)OC(C)C`, for which the Potency result in [1], in assay [2], in [4], in [5], in assay [15] and in [6] was “inactive” in each case. The Potency result in assay [7], in [16], in assay [9], in [10], in [11] and in assay [12] was “inactive” each time. Moreover, the Potency result in [13] and in [14] was “inactive” throughout. For the same compound, the outcome in [3] was inactive. Also, the max response in [17] was -14%.

Turning to `COC(=O)C1=C(C)NC(C)=C(C(=O)OC(C)(C)CN(C)CCC(c2ccccc2)c2ccccc2)C1c1cccc([N+](=O)[O-])c1` (centres undefined), the Potency entry in [1], in assay [18], in [4], in [15], in assay [6] and in [8] was “inactive” throughout. Also, the Potency result in assay [16], in assay [10], in assay [11], in assay [13] and in assay [14] was “inactive” in each case. In [19], the Potency was 13.3 µM (active). The activity change, positive = activation in assay [20] is -45.4% [at 42.5 µM]. Also, in assay [17], the max response was -18%.

Regarding `CC[C@@H](CO)NCCN[C@@H](CC)CO`, the Potency result in [1], in assay [18], in [19], in assay [5], in assay [15] and in [6] was “inactive” throughout. In addition, the Potency result in [7], in assay [8], in assay [16], in assay [9], in [10] and in assay [11] was “inactive” throughout. The Potency entry in assay [12], in assay [13] and in assay [14] was “inactive” throughout. For the same compound, the activity change, positive = activation in assay [20] was 0.599% [at 42.5 µM]. Further, in [17], the max response was 5.04%.

For `O=C(O)CO`, the Potency result in assay [1], in [18], in [5], in [15], in [6] and in [8] was “inactive” in each case. Further, the Potency entry in assay [16], in assay [9], in [10], in assay [11] and in assay [12] was “inactive” each time. Further, the call in [3] was inactive. Further, the max response in assay [17] was 8.33%.

With `CCCCCCC(O)CCOC(C)=O` (centres undefined), the Potency entry in [1], in [2], in assay [4], in assay [19], in assay [5] and in assay [6] was “inactive” throughout. For the same compound, the Potency result in assay [7], in assay [8], in assay [16], in assay [9], in assay [10] and in assay [12] was “inactive” throughout. Moreover, the Potency entry in assay [13] and in assay [14] was “inactive” throughout. For the same compound, the compound was classed as inactive in assay [3]. The activity change, positive = activation in assay [20] was -0.596% [at 240 µM]. Also, the max response in assay [17] is 0.328%.

Regarding `CCC(Cl)CC(Cl)C(Cl)C(Cl)C(Cl)C(C)Cl` (centres undefined), the activation was 15.8% [at 19 µM] in [1] and 0.0674% [at 15.8 µM] in assay [3]. The activity change, negative = cytotoxicity was -3.49% [at 15.8 µM] in assay [18], -5.22% [at 31.6 µM] in [4] and -1.2% [at 15.8 µM] in assay [5]. The cytotoxicity in assay [6] was 15.1% [at 15.8 µM]; in [13], 2.51% [at 15.8 µM]. The activity change, negative = cytotoxic is -0.479% [at 15.8 µM] in assay [7] and -0.891% [at 15.8 µM] in assay [12]. Further, in [9], the viability change, negative = cytotoxic is 0.0251% [at 15.8 µM]. Besides, the cytotoxicity increase in [11] is 7.76% [at 15.8 µM]; in assay [14] it was 0.801% [at 15.8 µM].

Turning to `O=C(Nc1ccc(C(=O)O)c(O)c1)c1ccccc1`, the Potency entry in [1], in assay [18], in assay [5], in assay [15], in assay [6] and in assay [7] was “inactive” throughout. Besides, the Potency entry in assay [8], in assay [16], in [9], in assay [10], in assay [11] and in assay [12] was “inactive” each time. For the same compound, the Potency entry in assay [13] and in [14] was “inactive” in each case. For the same compound, the result in assay [3] was inactive. Also, the max response in assay [17] was 8.29%.
